Results on nine molecules are retold here after PubChem BioAssay (Tox21).

Several values for one entry are separate records, joined by “and”; a condition that tells them apart may be missing. Identical values can stand only once. Records with an inconclusive call do not appear. Activity calls are given as the source filed them. Unless noted, calls come from the whole dose curve; as a rule, active = well fitted curve in the direction sought with a large enough effect in the repeat runs; inconclusive = weak or mixed curves; inactive = no such curve, though single readings can be large; an effect the other way counts as inactive or inconclusive.

The nature of assay [1]: qHTS assay to identify small molecule antagonists of the sonic hedgehog signaling (Shh) pathway (AID 1259369; calls by dose curve; note: nearly all actives have a fitted effect of over 45% in size; note: potency is the fitted concentration of half-maximal effect). A digest of the protocol: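 Inhibition of Shh signalling is measured as reduced Gli1-response-element firefly luciferase output in an NIH/3T3-derived stable reporter clone stimulated with conditioned medium for 24hr.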
Background: In qHTS, concentration-response curves come from the screen itself.

Assay [2] is described as follows: qHTS assay to identify small molecule agonists of the androgen receptor (AR) signaling pathway in the presence of an antagonist - cell viability counter screen (AID 1259379). Note: nearly all actives have a fitted effect of over 25% in size. Note: potency is the fitted concentration of half-maximal effect. In short, it runs like this: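 Fluorescence from CellTiter-Fluor, added after 15 hr and read 1 hr later, gave cell viability. Cells were MDA-kb2 exposed to compounds (15 concentrations) in the presence of 3.0uM nilutamide at 37C, 0% CO2.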

A short description of assay [3]: qHTS assay to identify small molecule agonists of the estrogen receptor beta (ER-beta) signaling pathway - cell viability counter screen (AID 1259380). Note: nearly all actives have a fitted effect of over 30% in size. Note: potency is the fitted concentration of half-maximal effect. In short, it runs like this: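 Same-well viability counter screen. Cells: ER-beta-UAS-bla HEK293T, plated 6 hr before compound, in 2% charcoal-stripped FBS. Compound exposure 16 hr, 37C; viability by CellTiter-Glo luminescence after 30 min at room temperature.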

Assay [4] can be described thus: qHTS assay to identify small molecule antagonists of the estrogen receptor beta (ER-beta) signaling pathway - cell viability counter screen (AID 1259382). Note: nearly all actives have a fitted effect of over 55% in size. Note: potency is the fitted concentration of half-maximal effect. A digest of the protocol:
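Following a 6 hr plating period, HEK293T cells carrying a UAS-driven beta-lactamase reporter under ER-beta control received compounds and 1nM E2 (final). After 16 hr at 37C and 2 hr substrate loading, CellTiter-Glo luminescence indicated viability.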

A short description of assay [5]: qHTS assay to identify small molecule agonists or antagonists of the thyroid stimulating hormone receptor (TSHR) signaling pathway - wild type cell line counter screen (AID 1259384; calls by dose curve). A digest of the protocol:
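Wild-type Hek293 cells, 800/well, 18 h at 37C, then compound with Ro20-1724 for 30 min RT. cAMP by HTRF (cAMP-d2/anti-cAMP cryptate), 1 h RT, fluorescence read. 15 concentrations, triplicates.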

The target of assay [6] is Thyrotropin receptor (Homo sapiens) (UniProt P16473). Description: qHTS assay to identify small molecule antagonists of the thyroid stimulating hormone receptor (TSHR) signaling pathway (AID 1259385; calls by dose curve; note: nearly all actives have a fitted effect of over 20% in size). A digest of the protocol:
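TSHR-HEK293 cells (800/well) plated 18 h, then compounds with Ro20-1724 and TSH at 1.5 ng/mL final, 30 min at room temperature. cAMP quantified by HTRF (cAMP-d2/anti-cAMP-cryptate, 1 h); 15 concentrations in triplicate.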

The nature of assay [7]: qHTS assay to identify small molecule antagonists of the progesterone receptor (PR) signaling pathway - cell viability counter screen (AID 1346798). Note: nearly all actives have a fitted effect of over 50% in size. Note: potency is the fitted concentration of half-maximal effect. A digest of the protocol:
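Cytotoxicity read as CellTiter-Glo luminescence (30 min, room temperature) in the same wells as the beta-lactamase readout. HEK293T PR-UAS-bla cells in charcoal-stripped 2% FBS received compound and R5020, then 16 h at 37C, 5% CO2.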

Assay [8] is described as follows: qHTS assay to identify small molecule antagonists of the TGF-beta/Smad signaling pathway - cell viability counter screen (AID 1346824). Note: nearly all actives have a fitted effect of over 50% in size. In short, it runs like this:
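SBE-bla HEK 293T cells, incubated overnight, then compound plus 0.25 ng/mL TGF-beta1 (stock added) for 5 hr at 37 C. Viability was read in the same wells by CellTiter-Glo luminescence after 30 min at room temperature.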

The nature of assay [9]: qHTS assay to identify small molecule agonists of the TGF-beta/Smad signaling pathway (AID 1346859; active = well fitted activation curve with a large enough effect in the signal ratio in the repeat runs, not every such curve was filed as active; the % refers to the signal ratio; note: series mostly up to about 77 µM). In short, it runs like this:
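Fluorescence (ex 405 nm; em 460 and 530 nm) was read 2 h after LiveBLAzer FRET substrate at RT. The preceding compound treatment of overnight-plated SBE-bla HEK293T cells lasted 5 h at 37 C.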

For assay [10], the target named is Thyrotropin-releasing hormone receptor (Homo sapiens) (UniProt P34981). Description: qHTS assay to identify small molecule antagonists of the thyrotropin-releasing hormone receptor (TRHR) signaling pathway (AID 1346877; active = well fitted inhibition curve with a large enough effect in the repeat runs, not every such curve was filed as active; note: series mostly up to about 51 µM). A digest of the protocol: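 Cells (TRHR-HEK293) are plated and kept 18 h at 37 °C/5% CO2. A calcium-sensitive dye is added for 2 h, compound follows for 5 min at room temperature, and TRH is then given at 1 nM final.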

For assay [11] the target is unchanged. Description: qHTS assay to identify small molecule agonists of the thyrotropin-releasing hormone receptor (TRHR) signaling pathway (AID 1346891; calls by dose curve; note: series mostly up to about 58 µM). A digest of the protocol: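 Agonist-mode intracellular calcium readout: kinetic fluorescence over 3 min at 1 s intervals after compound addition to TRHR-HEK293 cells (18 h seeded, 2 h dye-loaded at 37 C). Fifteen concentrations, triplicates.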

Assay [12] can be described thus: qHTS assay to identify small molecule agonists of the estrogen receptor alpha (ER-alpha) signaling pathway in the presence of an antagonist - cell viability counter screen (AID 1259386).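 Note: series mostly up to about 92 µM; cells exposed to compounds for 22 h at 37 °C before the viability read; nearly all actives have a fitted effect of over 30% in size.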 In short, it runs like this:
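Cells are starved of estrogens for 5 days in charcoal-stripped serum, seeded for 24hr and co-treated with ICI-182,780 (10.0nM final) and test compounds. After 22hr at 37C, viability is read as CellTiter-Fluor fluorescence.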

The target of assay [13] is Progesterone receptor (Homo sapiens) (UniProt P06401). Description: qHTS assay to identify small molecule agonists of the progesterone receptor (PR) signaling pathway (AID 1346784; calls by dose curve; note: nearly all actives have a fitted effect of over 30% in size). A digest of the protocol:
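Agonist qHTS: compounds pinned onto 3,000 PR-UAS-bla HEK 293T cells per well in charcoal-stripped serum medium, 16hr at 37C, then beta-lactamase activity measured by LiveBLAzer FRET fluorescence after 2 hours at room temperature.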

Assay [14] shares this target. Description: qHTS assay to identify small molecule antagonists of the progesterone receptor (PR) signaling pathway (AID 1346795; active = well fitted inhibition curve with a large enough effect in the signal ratio in the repeat runs, not every such curve was filed as active; the % refers to the signal ratio). In short, it runs like this:
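Antagonist mode with agonist R5020 at 1 nM final and 16 hr incubation at 37C. Reporter was beta-lactamase driven by UAS in HEK293T (PR-UAS-bla), 2% charcoal-stripped serum; signal from LiveBLAzer FRET substrate, 2 hr at room temperature.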

The nature of assay [15]: qHTS assay to identify small molecule agonists of the progesterone receptor (PR) signaling pathway - cell viability counter screen (AID 1346799; calls by dose curve; note: nearly all actives have a fitted effect of over 45% in size; note: potency is the fitted concentration of half-maximal effect). A digest of the protocol: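 Cytotoxicity measured by CellTiter-Glo luminescence (30 min, RT) in the same wells as the PR beta-lactamase agonist read. Those HEK293T cells had 16 h compound treatment at 37 C in 2% charcoal-stripped FBS medium.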

A short description of assay [16]: qHTS assay to identify small molecule agonists of the TGF-beta/Smad signaling pathway - cell viability counter screen (AID 1346829). Note: top concentration of the series differs between compounds; nearly all actives have a fitted effect of over 45% in size. A digest of the protocol:
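Luminescence from CellTiter-Glo, read after a 30 min room-temperature incubation, gives cell viability of SBE-bla HEK 293T cells treated 5 hr with compounds at 37 C.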

Assay [17] deals with Androgen receptor (Homo sapiens) (UniProt P10275). Description: qHTS assay to identify small molecule agonists of the androgen receptor (AR) signaling pathway in the presence of an antagonist (AID 1259381; calls by dose curve; note: nearly all actives have a fitted effect of over 15% in size; note: potency is the fitted concentration of half-maximal effect). A digest of the protocol:
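Cells are MDA-kb2 (human breast carcinoma, MMTV-luc, AR/GR responsive). Nilutamide is present at 3.0uM final throughout; compounds are added at 15 concentrations and incubated 16hr at 37C before ONE-Glo luminescence detection.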

The target of assay [18] is Estrogen receptor (Homo sapiens) (UniProt P03372). Description: qHTS assay to identify small molecule agonists of the estrogen receptor alpha (ER-alpha) signaling pathway in the presence of an antagonist (AID 1259383; calls by dose curve; note: nearly all actives have a fitted effect of over 15% in size; note: potency is the fitted concentration of half-maximal effect; for activation: top concentration of the series differs between compounds). A digest of the protocol: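 Cells are hormone-deprived for 5 days (charcoal-stripped FBS, no phenol red), plated for 24hr, spiked with 10.0nM ICI-182,780, then dosed at 15 concentrations. After 22hr at 37C, ONE-Glo luminescence reports ERE-luciferase activity.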
Sequence of Estrogen receptor (Homo sapiens) (P03372 whole entry, looked up): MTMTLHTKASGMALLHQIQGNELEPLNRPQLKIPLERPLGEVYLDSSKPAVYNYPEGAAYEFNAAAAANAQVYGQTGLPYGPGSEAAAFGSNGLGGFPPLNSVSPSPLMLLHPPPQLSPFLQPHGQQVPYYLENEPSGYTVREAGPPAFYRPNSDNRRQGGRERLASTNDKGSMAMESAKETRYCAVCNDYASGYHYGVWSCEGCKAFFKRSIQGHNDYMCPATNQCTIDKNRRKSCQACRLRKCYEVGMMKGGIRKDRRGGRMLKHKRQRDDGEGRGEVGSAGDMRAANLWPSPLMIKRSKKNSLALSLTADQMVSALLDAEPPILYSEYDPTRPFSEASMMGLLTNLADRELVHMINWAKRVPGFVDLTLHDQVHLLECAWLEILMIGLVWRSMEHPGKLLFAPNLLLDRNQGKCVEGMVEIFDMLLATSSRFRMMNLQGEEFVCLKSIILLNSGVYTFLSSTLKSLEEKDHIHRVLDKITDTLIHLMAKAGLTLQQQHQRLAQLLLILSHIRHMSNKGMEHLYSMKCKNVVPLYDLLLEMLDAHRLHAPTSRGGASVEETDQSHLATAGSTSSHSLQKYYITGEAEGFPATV

Sequence of Thyrotropin receptor (Homo sapiens) (P16473 whole entry, looked up): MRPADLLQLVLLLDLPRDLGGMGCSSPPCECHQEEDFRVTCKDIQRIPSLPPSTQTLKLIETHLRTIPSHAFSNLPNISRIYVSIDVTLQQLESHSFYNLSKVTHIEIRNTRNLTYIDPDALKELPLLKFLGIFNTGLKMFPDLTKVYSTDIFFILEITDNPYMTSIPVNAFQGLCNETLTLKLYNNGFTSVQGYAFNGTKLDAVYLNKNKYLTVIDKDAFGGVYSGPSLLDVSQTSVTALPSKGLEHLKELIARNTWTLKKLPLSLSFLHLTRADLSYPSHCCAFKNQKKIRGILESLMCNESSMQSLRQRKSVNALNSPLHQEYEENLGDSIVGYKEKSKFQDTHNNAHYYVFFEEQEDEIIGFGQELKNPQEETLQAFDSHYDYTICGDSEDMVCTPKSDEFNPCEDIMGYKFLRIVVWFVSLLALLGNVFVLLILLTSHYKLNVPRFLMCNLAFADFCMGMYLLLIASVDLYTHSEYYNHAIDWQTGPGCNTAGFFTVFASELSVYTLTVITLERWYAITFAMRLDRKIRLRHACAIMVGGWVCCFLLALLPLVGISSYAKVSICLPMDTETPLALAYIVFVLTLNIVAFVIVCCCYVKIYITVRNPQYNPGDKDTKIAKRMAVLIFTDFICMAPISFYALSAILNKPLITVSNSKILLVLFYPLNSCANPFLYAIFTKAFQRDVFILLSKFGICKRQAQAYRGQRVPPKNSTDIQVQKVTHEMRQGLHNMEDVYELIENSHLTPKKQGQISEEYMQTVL
Sequence of Thyrotropin-releasing hormone receptor (Homo sapiens) (P34981 whole entry, looked up): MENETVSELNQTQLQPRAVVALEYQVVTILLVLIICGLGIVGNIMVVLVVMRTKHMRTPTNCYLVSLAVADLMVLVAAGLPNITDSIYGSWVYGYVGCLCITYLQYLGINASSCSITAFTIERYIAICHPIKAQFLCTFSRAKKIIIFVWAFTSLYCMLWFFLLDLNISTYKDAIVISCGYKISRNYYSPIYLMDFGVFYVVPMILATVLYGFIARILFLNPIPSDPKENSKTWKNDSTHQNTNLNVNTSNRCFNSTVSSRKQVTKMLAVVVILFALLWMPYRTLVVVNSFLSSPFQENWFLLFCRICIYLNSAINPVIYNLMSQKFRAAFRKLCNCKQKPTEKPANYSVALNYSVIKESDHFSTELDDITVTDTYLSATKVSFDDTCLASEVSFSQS
Sequence of Progesterone receptor (Homo sapiens) (P06401 whole entry, looked up): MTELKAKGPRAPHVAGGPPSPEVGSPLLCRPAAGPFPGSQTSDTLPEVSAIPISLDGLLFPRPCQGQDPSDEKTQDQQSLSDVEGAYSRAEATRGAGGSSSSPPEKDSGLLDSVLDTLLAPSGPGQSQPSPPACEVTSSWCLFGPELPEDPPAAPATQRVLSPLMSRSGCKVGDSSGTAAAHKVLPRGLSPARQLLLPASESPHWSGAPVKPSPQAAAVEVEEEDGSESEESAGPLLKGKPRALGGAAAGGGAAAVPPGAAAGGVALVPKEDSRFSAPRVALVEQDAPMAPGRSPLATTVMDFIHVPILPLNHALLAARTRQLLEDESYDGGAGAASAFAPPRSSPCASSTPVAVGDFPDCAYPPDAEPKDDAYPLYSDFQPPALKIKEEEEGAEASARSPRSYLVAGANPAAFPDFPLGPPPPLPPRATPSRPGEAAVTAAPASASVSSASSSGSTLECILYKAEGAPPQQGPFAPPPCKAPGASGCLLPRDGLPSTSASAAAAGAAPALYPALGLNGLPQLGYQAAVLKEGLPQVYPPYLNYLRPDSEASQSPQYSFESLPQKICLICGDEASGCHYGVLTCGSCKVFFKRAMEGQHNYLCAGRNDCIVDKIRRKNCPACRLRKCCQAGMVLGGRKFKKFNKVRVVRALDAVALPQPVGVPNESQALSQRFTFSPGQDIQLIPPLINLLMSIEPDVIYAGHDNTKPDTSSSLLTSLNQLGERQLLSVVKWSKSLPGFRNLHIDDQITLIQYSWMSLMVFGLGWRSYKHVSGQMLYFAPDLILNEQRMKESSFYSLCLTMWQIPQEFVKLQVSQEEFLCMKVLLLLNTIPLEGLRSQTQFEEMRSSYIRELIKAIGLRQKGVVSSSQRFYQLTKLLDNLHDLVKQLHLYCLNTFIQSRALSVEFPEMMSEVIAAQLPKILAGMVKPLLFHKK
Sequence of Androgen receptor (Homo sapiens) (P10275 whole entry, looked up): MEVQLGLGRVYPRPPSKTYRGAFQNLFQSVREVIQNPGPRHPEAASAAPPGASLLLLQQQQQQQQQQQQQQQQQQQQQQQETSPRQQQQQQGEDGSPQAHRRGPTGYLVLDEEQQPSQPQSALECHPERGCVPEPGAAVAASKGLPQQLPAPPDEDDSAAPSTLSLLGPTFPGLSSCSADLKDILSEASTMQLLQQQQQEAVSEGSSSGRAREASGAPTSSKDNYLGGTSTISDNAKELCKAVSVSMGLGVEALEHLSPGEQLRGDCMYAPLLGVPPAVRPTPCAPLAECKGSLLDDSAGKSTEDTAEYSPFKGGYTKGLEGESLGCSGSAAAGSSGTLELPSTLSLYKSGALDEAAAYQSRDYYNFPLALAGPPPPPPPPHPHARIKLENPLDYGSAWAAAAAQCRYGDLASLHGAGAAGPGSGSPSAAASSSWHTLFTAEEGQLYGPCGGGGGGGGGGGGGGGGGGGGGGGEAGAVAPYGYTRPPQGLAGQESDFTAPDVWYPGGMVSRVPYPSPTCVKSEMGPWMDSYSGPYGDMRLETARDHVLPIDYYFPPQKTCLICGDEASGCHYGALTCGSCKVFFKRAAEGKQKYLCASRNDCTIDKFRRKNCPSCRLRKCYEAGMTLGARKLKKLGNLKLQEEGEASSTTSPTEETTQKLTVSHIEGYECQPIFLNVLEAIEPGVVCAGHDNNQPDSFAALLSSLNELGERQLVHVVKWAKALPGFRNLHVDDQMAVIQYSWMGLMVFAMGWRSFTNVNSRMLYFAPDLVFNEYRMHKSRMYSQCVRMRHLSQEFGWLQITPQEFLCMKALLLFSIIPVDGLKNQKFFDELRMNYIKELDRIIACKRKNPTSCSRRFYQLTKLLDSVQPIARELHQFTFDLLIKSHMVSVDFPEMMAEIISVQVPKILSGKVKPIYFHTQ

For `Oc1ccc(C2(c3ccc(O)cc3)c3ccccc3-c3ccccc32)cc1`, the Potency in assay [1] was 27.3 µM (active); in assay [2], 34.4 µM (active); in assay [3] it was 48.6 µM (active); in assay [4], 61.1 µM (active); in assay [7], 48.6 µM (active). Moreover, the call in assay [5] and in assay [9] was inactive. In addition, the Potency entry in assay [6], in assay [8], in assay [10] and in assay [11] was “inactive” in each case.
Regarding `CC(C)CC(C)N` (configuration not stated), the Potency entry in [1], in assay [2], in [3], in [4], in assay [6] and in assay [12] was “inactive” throughout. The Potency entry in [13], in assay [14], in [7], in [15], in assay [8] and in [16] was “inactive” in each case. Besides, the Potency entry in assay [10] and in assay [11] was “inactive” in each case. Further, the molecule was called inactive in assay [9].
Regarding `CC(C)C(=O)Cl`, the Potency entry in assay [1], in [3], in assay [17], in [4], in assay [6] and in [12] was “inactive” in each case. Besides, the Potency result in assay [13], in assay [14], in assay [8], in assay [10] and in assay [11] was “inactive” in each case. Further, the call in assay [5] and in assay [9] was inactive.
`CC(=O)Nc1ccc2c(c1)Cc1ccccc1-2`: the Potency entry in [1], in assay [2], in [3], in [6], in [12] and in assay [13] was “inactive” in each case. Besides, the Potency entry in assay [7], in assay [8], in assay [16], in assay [10] and in assay [11] was “inactive” throughout. The Potency in assay [18] was 8.77 µM (active). In addition, the result in assay [5] and in assay [9] was inactive.
For the molecule `O=[N+]([O-])O.O=[N+]([O-])O.[Cd]`, the Potency in assay [1] was 1.72 µM (active); in assay [15] it was 4.86 µM (active). For the same molecule, the Potency result in [2] and in assay [6] was “inactive” in each case. Further, the molecule was called inactive in assay [5] and in [8].
With `CN(C)C(=S)S`, the Potency in [1] was 4.95 µM (active) and 962 nM (active) and 3.44 µM (active); in assay [3], 5.56 µM (active) and 1.21 µM (active) and 12.2 µM (active); in assay [4] it was 12.4 µM (active); in assay [7], 15.7 µM (active) and 17.2 µM (active). Moreover, the Potency result in assay [2] and in [8] was “inactive” throughout. Also, the molecule was called inactive in assay [9].
For `C[C@@H]1O[C@@H](O[C@H]2C[C@@H](O)[C@]3(CO)[C@H]4[C@H](O)C[C@]5(C)[C@@H](C6=CC(=O)OC6)CC[C@]5(O)[C@@H]4CC[C@]3(O)C2)[C@H](O)[C@H](O)[C@H]1O`, the Potency entry in [1], in assay [18], in assay [12], in assay [13], in assay [10] and in [11] was “inactive” in each case. In addition, the Potency in assay [3] was 81.9 nM (active) and 94.4 nM (active); in [17], 366 nM (active) and 168 nM (active); in assay [4], 46.1 nM (active) and 75 nM (active).
Turning to `O=C(NC(=O)c1c(F)cccc1F)Nc1cc(Cl)c(OC(F)(F)C(F)F)c(Cl)c1`, the Potency result in [1], in [2], in [17], in [4], in assay [6] and in assay [12] was “inactive” in each case. Besides, the Potency entry in assay [13], in assay [7], in assay [8], in [16], in [10] and in [11] was “inactive” throughout. Also, the call in assay [5] and in assay [9] was inactive.
For `c1cc[c]([Sb]([c]2ccccc2)[c]2ccccc2)cc1`, the Potency in [1] is 12.2 µM (active). In addition, the Potency entry in [2], in assay [17], in [6], in assay [8], in assay [10] and in assay [11] was “inactive” throughout. Also, the result in [5] was inactive.
